# Screens deposited in PubChem BioAssay by several laboratories.
# Gli-Sufu block = Gli-Sufu pathway antagonism; actives 0.74% (n = 340,000); inhibition, % at 5 µM; Sufu-KO-LIGHT fibroblasts, Gli luciferase reporter luminescence;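 active = inhibition above about 55%, limit read from the data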
# Shn3 inh set2 = Schnurri-3 reporter inhibition in Clone20 osteoblasts. Clone20 osteoblast Shn3 3'UTR firefly luciferase, 24 h. inhibition, % at 12.5 µM. actives 0.52% (n = 360,000). AID 588674;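 active = mean inhibition of at least 75% with every replicate also reaching 75%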
# 697 NFkB inh = inhibitors of the PMA/ionomycin-induced NF-kB reporter in 697 B cells | inhibition, % at 4 µM | AID 435022 | actives 0.33% (n = 330,000) | 697 B-cell NF-kB luciferase reporter, 16 h; in the data active = inhibition above about 35%
# Mdm2-MdmX inh = human Mdm2/MdmX binding inhibition; AID 485346; actives 3% (n = 330,000); SaOS-2 split-luciferase Mdm2/MdmX complementation, luminescence; inhibition, % at 8 µM; O15151+Q00987;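 active = inhibition of at least 50% at 8 µM in the primary screen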
# Target sequence (O15151 whole entry, looked up): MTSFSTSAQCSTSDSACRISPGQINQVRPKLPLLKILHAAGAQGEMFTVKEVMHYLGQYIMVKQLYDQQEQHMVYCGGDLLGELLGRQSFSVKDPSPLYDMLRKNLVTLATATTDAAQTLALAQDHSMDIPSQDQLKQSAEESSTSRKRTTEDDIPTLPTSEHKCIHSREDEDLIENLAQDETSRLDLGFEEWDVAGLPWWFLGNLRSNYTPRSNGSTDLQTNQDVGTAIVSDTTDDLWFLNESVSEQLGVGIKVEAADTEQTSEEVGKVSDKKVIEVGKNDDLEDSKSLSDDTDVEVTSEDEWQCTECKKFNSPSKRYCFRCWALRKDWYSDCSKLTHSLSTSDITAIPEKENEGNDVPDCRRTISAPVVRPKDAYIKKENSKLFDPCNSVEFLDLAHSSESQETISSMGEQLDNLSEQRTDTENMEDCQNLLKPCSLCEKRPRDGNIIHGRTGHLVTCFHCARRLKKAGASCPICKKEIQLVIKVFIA
# Target sequence (Q00987 whole entry, looked up): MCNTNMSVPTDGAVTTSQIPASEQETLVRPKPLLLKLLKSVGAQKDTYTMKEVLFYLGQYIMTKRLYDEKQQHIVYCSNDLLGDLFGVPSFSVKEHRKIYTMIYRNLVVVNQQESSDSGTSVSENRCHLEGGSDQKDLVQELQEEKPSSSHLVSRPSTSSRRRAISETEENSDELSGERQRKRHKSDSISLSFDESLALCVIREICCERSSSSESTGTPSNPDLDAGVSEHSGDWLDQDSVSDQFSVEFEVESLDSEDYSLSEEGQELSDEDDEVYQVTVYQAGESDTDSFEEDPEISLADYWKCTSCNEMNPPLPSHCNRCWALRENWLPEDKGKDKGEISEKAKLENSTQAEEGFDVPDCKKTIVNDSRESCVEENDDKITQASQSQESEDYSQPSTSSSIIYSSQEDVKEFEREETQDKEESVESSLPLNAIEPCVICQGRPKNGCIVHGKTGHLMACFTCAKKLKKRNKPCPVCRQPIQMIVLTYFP
# Jurkat NFkB inh = lowers PMA/ionomycin-induced NF-kB signal in Jurkat cells | PMA/ionomycin-induced NF-kB luciferase reporter, luminescence | actives 0.53% (n = 330,000) | inhibition, % at 4 µM | AID 435003; in the data active = inhibition above about 50%
# Jurkat NFkB conf = inhibitors of the PMA/ionomycin-induced NF-kB reporter in Jurkat cells, retest. shares compounds with Jurkat NFkB inh. Jurkat NF-kB luciferase, 16 h. inhibition, % at 4 µM. actives 27% (n = 2,700);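 active = inhibition reaching about 45% at 4 µM in either replicate, limit read from the data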
# A number is an active result; 0 = inactive; - = no result shown. Hits are enriched below; roughly 3.8% of the tested compounds scored in any of these assays.
SMILES,Gli-Sufu block,Shn3 inh set2,697 NFkB inh,Mdm2-MdmX inh,Jurkat NFkB inh,Jurkat NFkB conf
O=C(Nc1ccc(NC(=O)C23CC4CC(CC(C4)C2)C3)cn1)c1ccco1,0,0,0,0,0,0
CC(=O)Nc1ccc(C(=O)NC2CCSc3ccccc32)cc1 (centres undefined),0,0,0,0,0,-
Cc1ccc2c(c1)c1ncnc(N3CCOCC3)c1n2C,0,0,0,0,0,-
CCOC(=O)CNC(=O)C1(c2ccccc2)CCCC1,0,0,0,0,0,-
CC(C)Cn1c(=O)c(C(=O)Nc2cnccn2)c(O)c2ccccc21,0,0,0,0,0,-
O=C(c1ccccc1)c1cnc(-c2ccc(Cl)cc2)s1,0,0,0,0,0,0
CC1=Nc2cc(C(=O)O)ccc2Sc2ccc(Br)cc21,0,0,0,0,0,-
O=C(CC(=O)c1ccccc1)Nc1cccnc1Cl,0,0,0,0,0,-
Cc1ccc(-c2[nH]c3cc(C(=O)NCCCn4ccnc4)ccc3c(=O)c2O)cc1,0,0,0,0,0,-
CC(C)CN(C(=O)COc1ccc([N+](=O)[O-])cc1)c1c(N)n(CC(C)C)c(=O)[nH]c1=O,-,0,0,0,0,-
Cc1cc(C)c(C)c(OC(=O)c2sc(Cl)nc2C)c1,0,0,0,0,72.0,0
CCCCN(CC)CCCNC(=S)Nc1ccc2nc(N3CCN(CC)CC3)cc(C)c2c1,0,0,0,0,0,-
O=C(Nc1ccc(F)cc1F)N1CCCN(c2ccc(C(F)(F)F)cn2)CC1,0,0,0,0,0,-
COc1ccc(S(=O)(=O)N2CCOCC2)cc1NC(=O)c1ccc(=O)[nH]c1,0,0,0,0,0,-
Cc1ccc(C(C)C)c(OCC(=O)NN=C(CCl)CCl)c1,-,-,0,0,0,-
O=C(NC1CCCCC1)C(c1ccco1)N(C(=O)c1csnn1)c1cccc(Cl)c1 (centres undefined),0,0,0,0,0,-
COc1ccc(C(C)(O)c2nc(-c3cccc(C(F)(F)F)c3)cs2)cc1 (centres undefined),-,0,-,-,-,-
COc1ccc(NC(=O)CCCOc2ccc(C)cc2)cc1S(=O)(=O)N1CCCCC1,-,0,-,-,-,-
CC(C)CC1NC(=O)c2cc(Cl)ccc2-n2c1nc1ccc(F)cc1c2=O (centres undefined),-,-,0,0,0,-
CCOC(=O)c1c(NC(=O)c2nn(CC)cc2Br)sc2c1CCCCC2,0,0,0,0,0,-
CC1(C)CC(=O)C=C(c2n[nH]nc2-c2ccc(F)c(F)c2)C1,-,0,-,-,-,-
O=C(Nc1ccc2c(c1)CCCN2C(=O)c1cccs1)c1ccccc1,0,0,0,0,0,-
COc1ccc(CC(=O)NCCS(=O)(=O)N2CCN(c3ccccc3OC)CC2)cc1,0,0,0,0,0,-
C=C(C)Cc1c(C)c(C#N)c2[nH]c3ccccc3n2c1=O,0,0,0,0,0,-
CCN1C=C(C(C)=O)C(=O)CC1,0,0,-,-,-,-
SMILES,Gli-Sufu block,Shn3 inh set2,697 NFkB inh,Mdm2-MdmX inh,Jurkat NFkB inh,Jurkat NFkB conf
COc1ccc(N=Nc2cc(C)ccc2O)cc1,0,0,0,0,0,0
CC(=O)N1N=C(c2ccc(NS(=O)(=O)c3ccccc3)cc2)CC1c1ccco1 (centres undefined),0,0,0,0,0,-
CCN1CCN(Cc2ccc(NC(=O)c3ccc(C)c(NC(=O)c4ccnnc4)c3)cc2C(F)(F)F)CC1,0,0,0,0,0,-
CC1C(=O)N(Cc2cn(CCC3OCCCO3)nn2)CCS(=O)(=O)N1Cc1ccc(-c2ccc(Cl)c(Cl)c2)cc1 (centres undefined),-,92.0,-,-,-,-
COc1ccc(Nc2nc3cc(C)ccc3cc2C#N)c(OC)c1,0,0,0,0,65,0
CCC(C(=O)NC1CCCCCC1)c1ccccc1 (centres undefined),0,0,0,0,0,-
CCOC(=O)c1c(C)[nH]c(C)c1S(=O)(=O)NCCCN1CCOCC1,0,0,0,0,0,-
CC(C)(C)c1cc(NC(=O)c2cccs2)no1,0,0,0,0,0,0
Clc1ccc(COc2cccc(CNCc3ccncc3)c2)cc1,0,0,0,0,0,-
N#CCC(C(=O)c1cccnc1)c1ccccc1 (centres undefined),-,0,-,-,-,-
CC(C)n1cnc2c(NCc3ccc(S(N)(=O)=O)cc3)nc(NCc3ccc(S(N)(=O)=O)cc3)nc21,0,0,0,0,0,-
O=S(=O)(c1ccccc1Br)N(Cc1ccccc1)CC(O)COCc1ccccc1 (centres undefined),0,0,0,0,-,-
CSc1ccc(/C=C/c2ccc3cccc(O)c3n2)cc1,0,0,0,0,0,-
CCCCN=C1NN=C(c2ccc3c(c2)OCCO3)CS1,0,0,0,0,0,-
Cc1cc(Nc2ccccc2Cl)nc(-c2ccccc2O)n1,0,0,0,0,0,-
O=C(NCc1ccc(Cl)cc1)c1cc([N+](=O)[O-])ccc1Cl,0,0,0,0,60.2,0
COc1ccc(N(CC(=O)NC2CCS(=O)(=O)C2)S(=O)(=O)c2cc(C)ccc2C)cc1 (centres undefined),0,0,0,0,0,-
Oc1c(Cl)cc(Cl)cc1/C=C/c1ccc2cccc(O)c2n1,0,0,0,0,0,-
COc1cccc2sc(Nc3nc(-c4cc5ccccc5oc4=O)cs3)nc12,0,0,-,-,-,-
O=C(Nc1ccc(N2CCN(C(=O)c3ccccc3)CC2)cc1)c1ccc2c(c1)OCCO2,0,0,0,0,0,-
O=C(Nc1ccc(F)c(Cl)c1)[C@@H]1O[C@H](CO)[C@H](O)[C@H](O)[C@H]1O,-,0,-,-,-,-
COc1cc(C(=O)N2CCN(c3cc(Cl)ccc3Cl)CC2)cc(OC)c1OC,0,0,0,0,60,50
COc1cccc(-c2cc(C(=O)Nc3cc(C)n(Cc4ccc(Cl)cc4)n3)no2)c1,0,0,0,0,61.0,0
Cc1cc(C)c2nc(N3CCN(C)CC3)c(C#N)cc2c1,0,0,0,0,0,-
CSc1ccc(S(=O)(=O)N2CCC(C(=O)Nc3ccc(C(N)=O)cc3)CC2)cc1,0,0,0,0,0,-
SMILES,Gli-Sufu block,Shn3 inh set2,697 NFkB inh,Mdm2-MdmX inh,Jurkat NFkB inh,Jurkat NFkB conf
CCc1ccc(Nc2ncc3c(n2)CC(C)CC3=O)cc1 (centres undefined),0,0,0,0,0,0
COc1ccc(CN2CCSc3sccc3C2=O)cc1,0,0,0,0,0,-
Cc1cc(=O)oc(C)c1C(=O)Nc1ccc(F)cc1,0,-,0,0,0,-
Cc1nn(C2CCS(=O)(=O)C2)c2nc(C3CC3)cc(C(=O)Nc3ccc(C(N)=O)cc3)c12 (centres undefined),0,0,0,0,0,-
Cc1ccc(-n2nnnc2-c2cccc(C)c2)cc1,0,0,0,0,0,-
NS(=O)(=O)c1ccc(NC(=S)Nc2ccn(Cc3cccc4ccccc34)n2)cc1,0,0,0,0,0,-
O=C(CCc1c[nH]c2ccccc12)OCc1cccc(C(F)(F)F)c1,0,0,0,0,51.2,0
CSc1ccc(CN2CCN(Cc3ccc([N+](=O)[O-])cc3)CC2)cc1,0,0,0,0,54.8,0
Cc1ccc(O)c(NC(=O)C2CC(c3c(F)cccc3Cl)=NO2)c1 (centres undefined),0,0,0,0,51,0
O=C(OCC(=O)N1CCCc2ccccc21)c1ccccc1OC(F)F,0,0,0,0,0,-
